20 molecules from PubChem BioAssay AID1053175 (ICCB-Longwood Screening Facility, Harvard Medical School, 2014) can be followed below.

The structures appear in SMILES notation. In all, about 330,000 compounds went through this assay and about 700 (0.21%) were called active. Shown is part of a subset that was picked to be rich in actives. Values without a mark were called inactive.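 The calls were made as follows: active = OD600 absorbance below the run mean of sample wells minus 3.6 SD, in any replicate (cut at about 0.56 in these data); inactive = the rest.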

This assay is described as follows: E. coli growth inhibition, primary screen, OD600 (AID 1053175). The following applies: Escherichia coli growth, OD600, 23 h; hits give low values.
Consider `COc1cccc(N2C(=O)NC(=O)/C(=C\c3ccc([N+](=O)[O-])s3)C2=O)c1`, for which the OD600 absorbance was 0.482 (active).
Then `COC(=O)C1=C(c2ccc(F)cc2OCc2ccccc2)CC2CCC1N2C(=O)NCc1ccco1` (stereo not given), with 0.626; and `CN1CCN(N=Cc2c[nH]c3ccccc23)CC1`, with 0.702.
Regarding `CCN(CC)c1ccc([N+](=O)[O-])c2cccnc12`, the OD600 absorbance is 0.662.
`CCCCCCCCCCCCn1ccc(=N)cc1`: the OD600 absorbance is 0.07 (active).
Take `C[C@]12CCC3c4ccc(O)c(O)c4CCC3C1CCC2O` (stereo not given in full): the OD600 absorbance is 0.667.
As for `CNC(=O)Nc1ccc(C(=O)NN=CC23CC[C@@H](O)CC2(O)CC[C@@H]2[C@@H]3CCC3(C)C(C4=CC(=O)OC4)CCC23O)cc1` (stereo not given in full), the OD600 absorbance was 0.72.
Take `Cc1ccc(-n2c(-c3ccc([N+](=O)[O-])cc3)nc3ccccc3c2=O)cc1`: the OD600 absorbance was 0.718.
In the case of `COC(=O)C1=C(c2ccc(OC(F)(F)F)cc2)CC2CCC1N2C(=O)NC1CC1` (stereo not given), the OD600 absorbance was 0.688.
For the molecule `O=C1NC(=O)N(c2ccccc2)C(=O)/C1=C/c1ccc([N+](=O)[O-])s1`, the OD600 absorbance is 0.531.
Take `O=[N+]([O-])c1cnc2ccc3ccccc3c2c1`: the OD600 absorbance is 0.447 (active).
Take `Oc1ccc(C=NNP(=S)(c2ccccc2)c2ccccc2)cc1O`: the OD600 absorbance is 0.685.
With `C=C1C(=O)OC2CC(C)C3C=CC(=O)[C@@]3(C)C(O)C12` (stereo not given in full), the OD600 absorbance is 0.625.
The same measure for `COCCNC(=O)N1C2CCC1C(C(=O)OC)=C(c1ccc(OC(F)(F)F)cc1)C2` (stereo not given): 0.679.
In the case of `CC12CCC3C(CCC4CC(=NO)CCC43C)C1CCC2O` (stereo not given), the OD600 absorbance was 0.701.
As to `COc1ccc(N2C(=O)/C(=C/c3ccco3)C(=O)NC2=S)cc1`, the OD600 absorbance was 0.67.
Then `COC(=O)C1=C(c2ccc(S(C)(=O)=O)cc2)CC2CCC1N2C(=O)NCc1ccc(F)cc1` (stereo not given), with 0.701; and `Nc1nonc1C(=O)NN=Cc1ccc([N+](=O)[O-])o1`, with 0.449 (active); and `COC(=O)C1=C(c2cccc(OC)c2OC)CC2CCC1N2C(=O)N1CCOCC1` (stereo not given), with 0.685.
Regarding `COc1ccc(-n2c(C=C3C(=O)Nc4ccccc43)nc3ccccc3c2=O)cc1`, the OD600 absorbance was 0.706.
